Laboratory results reported in PubChem BioAssay (NCI).
About 79,000 compounds went through this panel and 15% of them were active in at least one assay; those are over-represented in the sample as a whole. Active and inactive are the calls of the source. Rule as the data show it: active = growth inhibition above about 70%; inactive = the rest.

Tests used:
[1] = NCI Yeast Anticancer Drug Screen. Data for the rad50 strain (AID 155);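 also: 0% = growth of vehicle-only cultures of the same strain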; conditions: S. cerevisiae rad50 strain growth inhibition; at 50.0 µM; active compounds read high
Summary of the method: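 Inhibition values express reduced yeast growth in compound-treated cultures relative to vehicle-treated controls.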

[2] = NCI Yeast Anticancer Drug Screen. Data for the mec2-1 strain (AID 157); conditions: S. cerevisiae mec2-1 strain, at 50.0 µM, active compounds read high
Summary of the method: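 Each compound was tested on mec2-1 yeast, a strain altered in DNA damage repair or cell cycle control. Growth inhibition is reported relative to vehicle.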

[3] = NCI Yeast Anticancer Drug Screen. Data for the sgs1 mgt1 strain (AID 161);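 also: 0% = growth of cultures given vehicle only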; conditions: S. cerevisiae sgs1 mgt1 strain, at 50.0 µM, active compounds read high
Summary of the method: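 Genetically altered yeast, compound exposure, growth inhibition relative to vehicle.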

[4] = NCI Yeast Anticancer Drug Screen. Data for the cln2 rad14 strain (AID 165);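 also: 0% = growth equal to vehicle treated cultures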; conditions: S. cerevisiae cln2 rad14 strain, at 50.0 µM, active compounds read high
Summary of the method: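 Test compounds were added to cln2 rad14 yeast cultures; inhibition of growth was then determined by comparison with vehicle treatment.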

[5] = NCI Yeast Anticancer Drug Screen. Data for the bub3 strain (AID 167); conditions: S. cerevisiae bub3 mutant strain, at 50.0 µM, active compounds read high
Summary of the method: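 Steps: expose the mutant yeast strain to compound; grow alongside vehicle-treated cultures; measure growth; express inhibition against the vehicle cultures.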

[6] = NCI Yeast Anticancer Drug Screen. Data for the mlh1 rad18 strain (AID 175); conditions: S. cerevisiae mlh1 rad18 strain growth inhibition; at 50.0 µM; active compounds read high
Summary of the method: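 Inhibition values reflect reduced growth of mutant yeast versus vehicle-treated controls following compound exposure; the mutations affect DNA damage repair.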

Measured: growth inhibition

COC(=O)Oc1ccccc1C(=O)O
inactive: [1] -25.2% | [2] -22.6% | [3] -15.6% | [4] 0.2% | [5] -24.6% | [6] -5.55%

CCCCCCCCCCCCCCCCCCCCCC(C)C
inactive: [1] -8% | [2] 0.8% | [3] -10.9% | [4] -8.6% | [5] -7.55% | [6] -31.4%

Cc1ccc(C)c2c1C1CCCCC3(OCCCO3)C21O (stereo unspecified)
inactive: [1] -4.2% | [2] -6.3% | [3] -44.2% | [4] -6.9% | [5] -24.2% | [6] -0.85%

COc1ccc(OC)c(NC(=O)Sc2c(Cl)c(Cl)nc(Cl)c2Cl)c1
inactive: [1] 18.4% | [2] 13.2% | [3] 16.2% | [4] -8.9% | [5] -0.05% | [6] -10.2%

C=CCSc1nc2ccc(N3C(=O)CCC3=O)cc2s1
inactive: [1] 15.4% | [2] -11.7% | [3] -10.6% | [4] 10.2% | [5] 6.05% | [6] 4%

COc1cccc(C(c2cc3c(cc2O)OCO3)N2CCOCC2)c1O (stereo unspecified)
inactive: [1] 15.9% | [2] 30.6% | [3] 51.4% | [4] 8.7% | [5] 1.35%
active: [6] 77.4%

COc1ccc(C2=C(Cl)c3cc(OC)c(OC)cc3C2=O)cc1OC
inactive: [1] 0.75% | [2] -7.1% | [3] -7.05% | [4] -18.9% | [5] -9.85% | [6] 2.4%

CC(=O)/C(=C\c1ccc(/C=C(\C(C)=O)C(=O)CCN(C)C)cc1)C(=O)CCN(C)C
inactive: [1] 38.6% | [2] 58.5% | [3] 7.05% | [4] 5% | [5] 5.65% | [6] -19.6%

CC(C)C1CC(C)(C)C2CC3OC(C(C)C)CC(C)(C)C3CC2O1 (stereo unspecified)
inactive: [1] -12.1% | [2] -3% | [3] 2.75% | [4] -2.65% | [5] -10.3% | [6] 1.35%

C[C@]12CCC(=O)C=C1CC[C@@H]1[C@@H]2C(=O)C[C@@]2(C)[C@H]1CC[C@]2(O)C(=O)C=O
inactive: [1] -5% | [2] -1.4% | [3] 13.8% | [4] 16.9% | [5] -10.8% | [6] 2.45%

CCCCCCCCCCCCCCCCCCC(CO)CO
inactive: [1] -22.4% | [2] -20.6% | [3] -8.65% | [4] -45% | [5] -10.2% | [6] 1.8%

CC1(C)C2CCC1C(=O)C(C=O)C2 (stereo unspecified)
inactive: [1] -10.3% | [2] 16.1% | [3] -22.1% | [4] 32.5% | [5] -40.2% | [6] -41.8%

Nc1cccc(S(=O)(=O)O)c1
inactive: [1] -27.1% | [2] -10.8% | [3] -36.2% | [4] -37.1% | [5] -13.8% | [6] -5.2%

CCN(CC)CCCC(C)Nc1nccc(/C=C/c2ccc(Cl)cc2)n1 (stereo unspecified)
inactive: [1] 9.9% | [2] 16.3% | [3] 28.9% | [4] -1.1% | [5] 14% | [6] 41.7%

CC(=O)NCCCCNS(=O)(=O)c1ccc(C)cc1
inactive: [1] -16.1% | [2] -3.15% | [3] -17.4% | [4] -6.1% | [5] -0.7% | [6] 5.1%

CC/C=C\CCOC(=O)C1OC1c1ccccc1 (stereo unspecified)
inactive: [1] 8.15% | [2] 17.3% | [3] -8.75% | [4] 10.9% | [5] 0% | [6] 1.5%

FCCN(CCF)Cc1ccc2c(c1)OCO2
inactive: [1] -4.8% | [2] -12.3% | [3] 2.05% | [4] -63.1% | [5] -3.1% | [6] -7.4%

O=C1OC([C@H](O)c2cccnc2)c2ccccc21 (stereo partly specified)
inactive: [1] -17.1% | [2] -24.9% | [3] -39.4% | [4] -22.9% | [5] -26.1% | [6] -21.6%

CC1CN(c2ccc(Cl)cc2)CC(C)OC(=O)O1 (stereo unspecified)
inactive: [1] 18.8% | [2] -5.75% | [3] 5.65% | [4] 22.9% | [5] 21.8% | [6] 8.6%

O=C(NCCN1CCCCC1)c1ccc(I)cc1
inactive: [1] 9.2% | [2] 0.95% | [3] 24.8% | [4] 10.2% | [5] 22.4% | [6] 8.6%

CC1CCC(C(C)(C)c2ccccc2)C(=O)C1 (stereo unspecified)
inactive: [1] 12.1% | [2] -17.6% | [3] -9.4% | [4] 19.4% | [5] -19% | [6] 15.4%

Cc1ccc(C(=O)c2ccccc2Cc2cccc3ccccc23)c(C)c1
inactive: [1] 4.35% | [2] 6.6% | [3] 1.2% | [4] -13.7% | [5] 12.6% | [6] -14.5%

CN(C)CCCOC(=O)C(O)(Cc1ccccc1)C1CC1 (stereo unspecified)
inactive: [1] 10.7% | [2] 15.4% | [3] 6.25% | [4] 5.35% | [5] 28.6% | [6] 15.1%

O=C(O)c1ccc2c([N+](=O)[O-])cccc2n1
inactive: [1] 33.5% | [2] 19.2% | [3] 14.3% | [4] -44% | [5] 1.15% | [6] 19.9%

Cc1ccc2oc(=O)c(C(=O)Nc3nc(C45CC6CC(CC(C6)C4)C5)cs3)cc2c1
inactive: [1] -23.1% | [2] -22.9% | [3] -23.6% | [4] 13% | [5] -30.5% | [6] -26.2%

CCCCCCc1ccc2c3cccc4cccc(c5cccc1c52)c43
inactive: [1] -9.25% | [2] -15.6% | [3] -22.1% | [4] -34.2% | [5] -11.1% | [6] -25.6%

Cc1ccc(S(=O)(=O)NN(C)C(=O)c2ccccc2)cc1
inactive: [1] -5.95% | [2] -0.75% | [3] 3.05% | [4] -25.2% | [5] 22.8% | [6] -9.05%

CC(=O)Oc1ccc(C2CC(=O)N(CCN(C)C)C2=O)cc1 (stereo unspecified)
inactive: [1] 0.2% | [2] 30.2% | [3] -0.5% | [4] -6.35% | [5] 14.2% | [6] -2.1%

COc1c(OC2OC(CO)C(O)C(O)C2O)cc2c(c1OC)-c1ccc(OC)c(=O)cc1C(NC(C)=O)CC2 (stereo unspecified)
inactive: [1] 13.8% | [2] 8.75% | [3] 10.8% | [4] 11.7% | [5] 19% | [6] 20.4%

O=C1C=C/C(=N\N=C(c2ccccc2)c2ccccc2)O1
inactive: [1] -38.1% | [2] -67.8% | [3] -49.6% | [4] 7.45% | [5] -42.7% | [6] -28.2%

CCCCNC(=O)Nc1cccc(C)c1C
inactive: [1] -4.2% | [2] -7.9% | [3] 0.75% | [4] -25.8% | [5] 0.55% | [6] 6.35%

CC(C)(O)CC(C)(c1ccccc1)c1ccccc1
inactive: [1] -9.95% | [2] 0.75% | [3] -1.25% | [4] -39% | [5] -13.1% | [6] -15.2%

[O-][N+](CCO)(CCO)Cc1ccccc1
inactive: [1] 14.1% | [2] 1.05% | [3] 19.8% | [4] 6.2% | [5] 9.65% | [6] 26.6%

CC(=O)OCc1cccc(O)c1C(=O)CCC=C(C)C
inactive: [1] -4.4% | [2] -17.1% | [3] 8.15% | [4] -10.9% | [5] -6.7% | [6] -63.5%

CC1CCCC/C1=N\N(C)C (stereo unspecified)
inactive: [1] -44% | [2] -19.9% | [3] -12.8% | [4] -29.6% | [5] -5.65% | [6] 2.7%

Cc1nn(-c2ccc([N+](=O)[O-])cc2)c2c1C(C)(C)C(C#N)=C(N)O2
inactive: [1] -9.9% | [2] -6.7% | [3] -3.5% | [4] -3.55% | [5] 0.65% | [6] 6.95%

CN(C)CCC(=O)Cc1ccccc1
inactive: [1] -8.8% | [2] -12.3% | [3] -4.55% | [4] -8.15% | [5] -26.1% | [6] 0.95%

C[N+]([O-])(CCO)Cc1ccccc1 (stereo unspecified)
inactive: [1] -1.45% | [2] -17.8% | [3] -6.1% | [4] 0.95% | [5] 4.75% | [6] -14.3%

c1ccc(C(SN=C2CCCCC2)(c2ccccc2)c2ccccc2)cc1
inactive: [1] -4.35% | [2] -2.6% | [3] -25.6% | [4] 10.9% | [5] -1.2% | [6] -13.1%

CCCC(C)(C)CO
inactive: [1] 1.75% | [2] 1.35% | [3] -1.85% | [4] 5.6% | [5] 9.3% | [6] 5.75%

COC(=O)c1ccccc1C1CN=NC12Cc1c(ccc3c1CCC3)C2=O (stereo unspecified)
inactive: [1] -4.35% | [2] -5.95% | [3] -15.1% | [4] -9.7% | [5] 27.9% | [6] -0.85%
